# Assay results from the OligoGym collection.
# Target: IREB2
# Experiment: pooled miR-30 sensor sort-seq; sequence = guide strand
# Conditions: shRNA
# Note: reference of the scale not given here.
row,Sequence,sensor-assay potency score (higher = more potent)
1,TTATGTGTGAATCTGTGCCGAC,-0.0474
2,TGTCACAGCAACTCTATCCTGA,0.64
3,TTCATCATCATTTACATCCATG,-0.574
4,TCAACTGTAAGATCTGTCGGAC,0.203
5,TAAAATTCCACAGGTAACCAAA,-1.05

# Target: IRF2
# Experiment: as above
# Conditions: shRNA
row,Sequence,sensor-assay potency score (higher = more potent)
1,AATCTCTTGATTCTCAATGTTG,-1.2
2,TCTTGATTCTCAATGTTGCTGT,0.147
3,TTTCTGCATAGGAAGACACGGG,-0.335
4,TATCAGTCGTTTCGCTTTCTGC,-0.797
5,TTTCCTTTCTTAGAAGGCCGTT,-0.36
6,TTGCTCTCCTCTTTGATGGTGA,-0.593
7,TTCTGCATAGGAAGACACGGGG,-0.312
8,TTTGCCTTCAATATTCCTCTTC,0.432
9,TTTCTTTATGCTTTTATCCTTG,-0.739
10,TTCAATATTCCTCTTCCGCCAG,-0.844
11,TACAACTTGGCAAATGTCTGGC,0.449

# Target: IRX2
# Experiment: as above
# Conditions: shRNA
row,Sequence,sensor-assay potency score (higher = more potent)
1,TAGTTTGTGTAGTTGCCGTAGA,0.0957
2,ATGGCTAGCATGATCTTCTCGC,-0.31
3,TTGTCCTTGCACTCCGAGCCCG,-1.01
4,TCTTTCTTGGGCTCGTAGCCGC,-1
5,TTCTTGGGCTCGTAGCCGCCGC,-1.6
6,TTGTCGGGACTCTCGTCCTTGC,-0.88
7,ATCTTCGCTTTTGTTTCTCGGG,-1.09
8,TGTCCTTGCACTCCGAGCCCGA,-0.973
9,TCTTCGCTTTTGTTTCTCGGGG,-0.791
10,TTCGCTTTTGTTTCTCGGGGCC,-0.0873
11,TACTTGTCCTTGCACTCCGAGC,-1.54
12,TCCTCGTCCTCATCTTCGCTTT,-1.22

# Target: ISLR2
# Experiment: as above
# Conditions: shRNA
row,Sequence,sensor-assay potency score (higher = more potent)
1,TGAGCGTACTTGTCCACGCAGG,-1.13
2,TTGTCAGGGACTACACGCCGGG,-0.648
3,TTGAGCTCTGCGCTCTGGTTGA,-0.693
4,TTGCGCAGGTCGCTCCACGGAA,-1.26
5,TAGCGCACCGAGTGCGTCCCGG,-1.05
6,TTGAAAACAACGAAAACAGGAA,-0.395
7,TTTCCAAAGTCTTCGCTCGTTT,-0.577
8,TTTGTAAGCGCAGTCCGCGAAC,-1.25
9,TTTGGAACTAAAAACTAGGGGT,0.382
10,TTGACGCCTTCCTCTACGCGGG,-1.19
